Measured values as given in PubChem BioAssay (NCI).
Compounds without any hit were thinned out: in the full panel of roughly 83,000, 20% have a hit.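 The endpoint reported here, percent growth, reads 100 for growth as untreated, 0 for no net growth and -100 for all cells dead.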 A number with no mark means an inactive call. Active and inactive are the calls of the source. The calls were made as follows: active = growth percent below 10; inactive = the rest.

Columns and labels:
Assay in all cases: NCI-60 one-dose screen, 48 h (100 = growth as untreated, 0 = no growth, -100 = all killed)
Conditions in all cases: 10 µM unless noted
[1] = system: NCI-H23 lung
[2] = system: NCI-H226 lung
[3] = system: NCI-H322M lung
[4] = system: HOP-62 NSCLC
[5] = system: NCI-H460 lung
[6] = system: HOP-92 NSCLC
[7] = system: NCI-H522 lung
[8] = system: A549/ATCC NSCLC
[9] = system: COLO 205 colon
[10] = system: 786-0 renal

| Structure (SMILES) | growth [1] | growth [2] | growth [3] | growth [4] | growth [5] | growth [6] | growth [7] | growth [8] | growth [9] | growth [10] |
| --- | --- | --- | --- | --- | --- | --- | --- | --- | --- | --- |
| NNC(=O)c1ccc(-n2nc(-c3ccccc3)c3ccccc32)cc1 | 87.8% | 82.3% | 74.5% | 65.2% | 97.2% | 87.2% | 79.8% | 95.3% | 79.8% | – |
| C[C@H]1[C@H](C)CC[C@]2(C(=O)Nc3ccc4ncccc4c3)CC[C@]3(C)C(=CC[C@@H]4[C@@]5(C)CCCNC(C)(C)[C@@H]5CC[C@]43C)[C@H]12 | 51% | 110% | 63.1% | 95.2% | – | 60.2% | 9.94% (active) | -92.1% (active) | -82.7% (active) | -96.2% (active) |
| C=C1C(=O)O[C@H]2[C@H]1CC/C(CNS(=O)(=O)c1cccc3ccccc13)=C\CC[C@@]1(C)O[C@@H]21 | 57.9% | 57.8% | 91.2% | 94.9% | – | 12.1% | -63.9% (active) | 83.5% | 8.89% (active) | 26.1% |
| Cc1ccc(C(=O)/C(=C\c2ccc([N+](=O)[O-])cc2)S(=O)Cc2ccc(Cl)cc2)cc1 (centres undefined) | 41% | 66.4% | 80.3% | 46.7% | – | 64.8% | -5.71% (active) | 84.1% | 20.7% | -52.4% (active) |
| CC(=O)[C@@H]1CC[C@]2(C(N)=O)CC[C@]3(C)[C@H](CC[C@@H]4[C@@]5(C)CCCNC(C)(C)[C@@H]5CC[C@]43C)[C@@H]12 | 93.7% | 99.6% | 96.3% | 98.3% | – | 81.7% | 107% | 83.3% | 86.6% | 88.9% |
| O=C1c2c(c3c4cccc(F)c4[nH]c3c3ccc4ccccc4c23)C(=O)N1O | 56.2% | 54.1% | 64% | 63.2% | – | 79.1% | 30% | 65.7% | 57.4% | 70.7% |
| C#CCNC(=O)[C@H](Cc1ccccc1)NC(=O)[C@]12CC[C@@H](C(=C)C)[C@@H]1[C@H]1CC[C@@H]3[C@@]4(C)CCC(=O)C(C)(C)[C@@H]4CC[C@@]3(C)[C@]1(C)CC2 | 70.6% | 68.7% | – | 77.1% | 66.7% | 66% | 52.6% | 53.9% | – | 76% |
| COc1cccc2c1c1nc3cc(C)c(C)cc3nc1n2CCN(C)C | 18.4% | -6.81% (active) | 24.7% | 24.9% | – | 36.1% | -4.98% (active) | 10.6% | 9.54% (active) | 36% |
| O=C1/C=C/[C@@H](O)[C@@H]2C[C@@H](O)C[C@H]2/C=C/CCC[C@H](CCc2ccc3ncccc3c2)O1 | -32.5% (active) | -28.7% (active) | 17.6% | 15.3% | – | 30.2% | -53.4% (active) | 19.2% | -98.4% (active) | -50.2% (active) |
| O=[N+]([O-])c1ccc(N=Nc2cc(S(=O)(=O)O)c3cccc(S(=O)(=O)O)c3c2O)cc1 | 103% | 105% | 80.7% | 107% | – | 87.8% | 110% | 114% | 127% | 114% |
